Reference: article PMC5540273 (PLoS ONE, 2017)

Assays:
Conditions in all cases: concentration: 1 μM, replicates: in singlicate; n = 1
[1] = system: BMPR1A
[2] = system: BMPR1B
[3] = system: BMPR2
[4] = system: BMX
[5] = system: BRAF
[6] = system: T1, BRK
T1 construct: gene PTK6

[7] = system: BRSK1
[8] = system: BRSK2
[9] = system: BTK
[10] = system: BUB1
[11] = system: CAMK1B
[12] = system: CAMK1D
[13] = system: CAMK1G
[14] = system: CAMK1
[15] = system: CAMK2A
[16] = system: CAMK2B
[17] = system: CAMK2D
[18] = system: CAMK2G
[19] = system: CAMK4
[20] = system: CAMKK1
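Also: KINOMEscan kinase panel screen.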

Cc1cc(N2Cc3ccccc3C2)nc(Nc2ccc(S(=O)(=O)N3CCOCC3)cc2)n1.Cl [GSK1669917]
%Inh [1]: 0%
%Inh [2]: 0%
%Inh [3]: 0%
%Inh [4]: 11%
%Inh [5]: 0%
%Inh [6]: 38%
%Inh [7]: 0%
%Inh [8]: 0%
%Inh [9]: 0%
%Inh [10]: 21%
%Inh [11]: 4%
%Inh [12]: 9%
%Inh [13]: 0%
%Inh [14]: 5%
%Inh [15]: 0%
%Inh [16]: 0%
%Inh [17]: 2%
%Inh [18]: 20%
%Inh [19]: 0%
%Inh [20]: 0%

COc1ccc(CNC(=O)NC2CCN(c3ccnc(Nc4cc(OC)c(OC)c(OC)c4)n3)C2)cc1 (centres unmarked) [GSK1379748]
%Inh [1]: 1%
%Inh [2]: 0%
%Inh [3]: 0%
%Inh [4]: 21%
%Inh [5]: 0%
%Inh [6]: 3%
%Inh [7]: 0%
%Inh [8]: 0%
%Inh [9]: 32%
%Inh [10]: 32%
%Inh [11]: 2%
%Inh [12]: 15%
%Inh [13]: 8%
%Inh [14]: 28%
%Inh [15]: 0%
%Inh [16]: 0%
%Inh [17]: 16%
%Inh [18]: 17%
%Inh [19]: 0%
%Inh [20]: 8%

COC(=O)c1c(-c2ccccc2)c2cc(C(=O)O)ccc2c(=O)n1Cc1ccccc1
%Inh [1]: 0%
%Inh [2]: 3%
%Inh [3]: 0%
%Inh [4]: 17%
%Inh [5]: 90%
%Inh [6]: 0%
%Inh [7]: 0%
%Inh [8]: 0%
%Inh [9]: 0%
%Inh [10]: 0%
%Inh [11]: 0%
%Inh [12]: 1%
%Inh [13]: 6%
%Inh [14]: 1%
%Inh [15]: 0%
%Inh [16]: 0%
%Inh [17]: 5%
%Inh [18]: 0%
%Inh [19]: 18%
%Inh [20]: 0%

COc1ccccc1-c1ccc2c(NC(=O)C3CC3)n[nH]c2n1 [SB-711239]
%Inh [1]: 0%
%Inh [2]: 0%
%Inh [3]: 10%
%Inh [4]: 16%
%Inh [5]: 5%
%Inh [6]: 2%
%Inh [7]: 0%
%Inh [8]: 2%
%Inh [9]: 32%
%Inh [10]: 11%
%Inh [11]: 33%
%Inh [12]: 12%
%Inh [13]: 27%
%Inh [14]: 4%
%Inh [15]: 0%
%Inh [16]: 0%
%Inh [17]: 16%
%Inh [18]: 9%
%Inh [19]: 0%
%Inh [20]: 9%
